# Laboratory results as given in PubChem BioAssay (Tox21).
# Calls of active or inactive are those of the source. Calls follow the shape of the dose curve; as a rule, active = well fitted curve in the direction sought with a large enough effect in the repeat runs; inconclusive = weak or mixed curves; inactive = flat fitted curve, though single readings scatter.
# Test: qHTS assay to test for compound auto fluorescence at 535 nm (green) in HepG2 cell free culture (AID 720686)
# Conditions: Cell-free medium, green autofluorescence 485/535 nm; series mostly up to 91.3 µM; fluorescence, % of fluorescein control: at the top concentration
# Excerpt: U.S. Tox21 Program National Center for Advancing Translational Sciences [NCATS] NIH Chemical Genomics Center [NCGC] U.S. Environmental Protection Agency [EPA] National Institutes of Environmental Health Sciences [NIEHS] National Toxicology Program [NTP] U.S. Food and Drug Administration [FDA] Tox21 Assay Overview: Compound auto fluorescence often interferes with screening of the compound library against various biological targets and signaling pathways. Some of these compounds may have fluorophoric properties. Such properties may interfere with the assay outputs resulting in false positives and/or negatives. To decrease such complications and ensure the compound activities are relevant in terms of biological response, the Tox21 10K compound library was screened for auto fluorescence. From the fluorophores used as reporter signals in our screening assays, the auto fluorescence equivalencies of compounds against three fluorophores have been evaluated: Triamterene, Fluorescein and Rose Bengal sodium for blue, green and red fluorescence, respectively. The fluorescence intensities were measured using Excitation/Emission wavelengths at 405/460nm, 485/535nm and 540/590nm for blue, green and red labels, respectively. This assay includes the green fluorescence data.
# Tox21 Assay Protocol Summary: 5 uL of culture medium (MEM containing 10% FBS) per well was dispensed into black wall/clear bottom 1536-well plates using a Multidrop Combi Dispenser (ThermoFisher Scientific, Waltham, MA). After 23 nL compound or DMSO vehicle was transferred into assay plate by a pintool work station (Kalypsys, San Diego, CA), fluorescence intensities in the assay plates were measured by an Envision (PerkinElmer, Shelton, CT) plate reader using three labels for measuring blue, green and red fluorescence at […] 460, 535 and 590nm respectively.
# % is scaled to controls: 0 for no effect and ±100 for the full control effect.
Compound,"fluorescence, % of fluorescein control",Potency
Clc1nnc(Cl)c2ccccc12,-0.121% (inactive),
CCN(CC)C(=O)c1cc(S(=O)(=O)Cc2ccccc2)c(N2CCC(c3ccccc3)CC2)cc1N(CC)CCN(C)C,,inactive
C[Si](Cl)(c1ccccc1)c1ccccc1,-0.0541% (inactive),
CC(C(=O)O)c1ccc2c(c1)[nH]c1ccc(Cl)cc12 (stereo not given),-0.0046% [at 46 µM] (inactive),
CCC(CC)C(C)CCOC(C)=O (stereo not given),-0.0226% (inactive),
Cc1nc(-c2ccc(Cl)cc2)oc1COC(C)(C)C(=O)O,0.163% [at 46 µM] (inactive),
CCC(C)[O-].CCC(C)[O-].CCOC(=O)/C=C(/C)[O-].[Al+3],-0.024% (inactive),
Cc1cc(C(C#N)c2ccc(Cl)cc2)c(Cl)cc1NC(=O)c1cc(I)cc(I)c1O (stereo not given),0.545% [at 46 µM] (inactive),
CCCCCCCCCCC[C@@H](C[C@@H]1OC(=O)[C@H]1CCCCCC)OC(=O)[C@H](CC(C)C)NC=O,0.0614% [at 46 µM] (inactive),
CCCCCCCC,-0.0045% (inactive),
Cc1cc(-n2nc3ccc(Cl)cc3n2)c(O)c(C(C)(C)C)c1,-0.0113% [at 46 µM] (inactive),
COc1ccc2cc1Oc1ccc(cc1)C[C@H]1c3c(cc4c(c3Oc3cc5c(cc3OC)CCN(C)[C@@H]5C2)OCO4)CCN1C,0.0128% [at 46 µM] (inactive),
CC1(C)CC(O)CC(C)(C)N1,0.0029% [at 95.7 µM] (inactive),
O=c1[nH]c2ccccc2n1CCCN1CCN(C(c2ccccc2)c2ccccc2)CC1,-0.0474% [at 46 µM] (inactive),
O=C(O)CN(CCN(CC(=O)O)CC(=O)O)CC(=O)O,,inactive
COC(=O)C1=C(C)NC(C)=C(C(=O)OCCN2CCN(C(c3ccccc3)c3ccccc3)CC2)C1c1cccc([N+](=O)[O-])c1 (stereo not given),0.0051% [at 46 µM] (inactive),
CCCCCc1ccc(Cl)cc1,0.15% (inactive),
CCCCCCCCCCCCCC[N+](C)(C)Cc1ccccc1,,inactive
CCc1cccc(CC)c1NC(=O)CN(CC(=O)O)CC(=O)O,0.0075% [at 18.6 µM] (inactive),
C=CCCC(=O)/C=C/C1C(C)=CCCC1(C)C (stereo not given),-0.0032% (inactive),

Compound,"fluorescence, % of fluorescein control",Potency
COc1cc2nc(N3CCN(C(=O)c4ccco4)CC3)nc(N)c2cc1OC,0.12% [at 46 µM] (inactive),
Nc1nc2c(ncn2COCCO)c(=O)[nH]1,-0.0997% [at 18.6 µM] (inactive),
Cc1ccc(C(C)C)cc2c(C)ccc1-2,0.242% [at 46 µM] (inactive),
CC(C)=CCC1=C(O)c2ccccc2C(=O)C1=O,-0.345% (inactive),
O=S(=O)(O)c1ccc(N=Nc2c(O)ccc3ccccc23)cc1,-0.141% (inactive),
CN1CCN(Cc2cc(-c3ccc4[nH]c(=O)oc4c3)co2)[C@@H](c2ccc(F)cc2)C1,-0.0736% (inactive),
C=CC(=O)OCCOC(=O)C=C,-0.0551% (inactive),
CC(CO)Oc1ccccc1 (stereo not given),-0.005% [at 95.7 µM] (inactive),
O=C(Nc1ccc2c(O)c(N=Nc3ccc(N=Nc4ccc(S(=O)(=O)O)cc4)cc3)c(S(=O)(=O)O)cc2c1)c1ccccc1,-0.891% (inactive),
CCCCCCOC(=O)C(C)CC (stereo not given),0.0437% (inactive),
O=S(=O)(O)c1ccc(Nc2nc(Nc3ccc(/C=C/c4ccc(Nc5nc(Nc6ccc(S(=O)(=O)O)cc6)nc(N(CCO)CCO)n5)cc4S(=O)(=O)O)c(S(=O)(=O)O)c3)nc(N(CCO)CCO)n2)cc1,-0.0689% (inactive),
CCC(=O)C(=O)CC,0.0075% [at 95.7 µM] (inactive),
Nc1nc(N)nc(-c2cc(Cl)ccc2Cl)n1,-0.0037% [at 46 µM] (inactive),
CC(C)(C)C1CCC(=O)CC1,0.0603% (inactive),
CCCNCCC,-0.0197% (inactive),
CC(CCc1ccccc1)NCC(O)c1ccc(O)c(C(N)=O)c1 (stereo not given),,inactive
Oc1cc(Cl)cc(Cl)c1Cl,-0.0499% [at 95.7 µM] (inactive),
O=C(O)c1cc(-c2ccc(F)cc2F)ccc1O,-0.0114% [at 18.6 µM] (inactive),
CCOC(=O)c1ccc(C2CCC(NC[C@H](O)COc3ccc(O)c(NS(C)(=O)=O)c3)CC2)cc1 (stereo not given in full),0.0176% (inactive),
CC[C@H](C)COC(=O)/C=C/c1ccc(N=Cc2ccc(OC)cc2)cc1,-0.0748% (inactive),
